# Reference: PubChem BioAssay (EPA / NIEHS)
# Inconclusive results are not listed. Calls of active or inactive are those of the source. The calls were made as follows: active = hit-call score of the fitted dose curve at least 0.9, where 1 is the maximum; inconclusive = response in the unintended direction; inactive = score below 0.9.
# Molecular target: human Serotonin, 5-Hydroxytryptamine Receptor 7 (5HT7), HTR7 (gene 3363) (UniProt P34969)
# Experiment: NVS_GPCR_h5HT7: NovaScreen (NVS) G Protein-Coupled Receptor Assay for human Serotonin, 5-Hydroxytryptamine Receptor 7 (5HT7) (AID 2283255);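 also: hits reduce specific radioligand binding relative to DMSO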
# Outline: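 Radioligand displacement on membranes from CHO cells expressing human 5HT7, 1 h incubation, filter-based scintillation counting. Primary screen used a single 25 uM concentration in duplicate; actives were followed up in concentration series.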
# human Serotonin, 5-Hydroxytryptamine Receptor 7 (5HT7), HTR7 (gene 3363), sequence (P34969 whole entry, looked up): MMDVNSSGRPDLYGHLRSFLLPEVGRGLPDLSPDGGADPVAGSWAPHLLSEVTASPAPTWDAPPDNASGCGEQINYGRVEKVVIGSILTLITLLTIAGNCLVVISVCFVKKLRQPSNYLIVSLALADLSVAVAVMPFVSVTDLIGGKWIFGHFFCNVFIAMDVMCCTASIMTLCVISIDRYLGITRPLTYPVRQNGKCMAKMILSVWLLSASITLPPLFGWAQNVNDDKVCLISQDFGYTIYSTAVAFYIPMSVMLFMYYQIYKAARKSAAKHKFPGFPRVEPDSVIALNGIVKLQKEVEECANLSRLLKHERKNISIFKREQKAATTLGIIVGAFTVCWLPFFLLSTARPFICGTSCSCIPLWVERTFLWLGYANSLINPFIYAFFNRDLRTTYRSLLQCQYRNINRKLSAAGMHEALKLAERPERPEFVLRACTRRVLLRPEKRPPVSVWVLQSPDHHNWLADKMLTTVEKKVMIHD
SMILES,AC50,outcome
C=CCc1cc(S(=O)(=O)c2ccc(O)c(CC=C)c2)ccc1O,9.39 µM (active),
CCCCCCCCN(C)C,6.63 µM (active),
CCCCCCCCCC,,inactive
CCN(CC)C(=S)SSC(=S)N(CC)CC,13.5 µM (active),
CCn1nc(C)c2c1C(=O)NCC(c1ccc(O)cc1)=N2,25 µM (active),
c1ccc(C(O[C@@H]2CCCN(CCc3ccc4c(c3)OCO4)C2)c2ccccc2)cc1,0.99 µM (active),
CCCCCCCCCCCCCCCCOS(=O)(=O)O,15.6 µM (active),
O=S(=O)(O)c1ccc(N=Nc2c(O)ccc3cc(S(=O)(=O)O)ccc23)cc1,,inactive

# Molecular target: human Adenosine A2a Receptor (AdoRA2a), ADORA2A (gene 135) (UniProt P29274)
# Sequence (P29274 whole entry, looked up): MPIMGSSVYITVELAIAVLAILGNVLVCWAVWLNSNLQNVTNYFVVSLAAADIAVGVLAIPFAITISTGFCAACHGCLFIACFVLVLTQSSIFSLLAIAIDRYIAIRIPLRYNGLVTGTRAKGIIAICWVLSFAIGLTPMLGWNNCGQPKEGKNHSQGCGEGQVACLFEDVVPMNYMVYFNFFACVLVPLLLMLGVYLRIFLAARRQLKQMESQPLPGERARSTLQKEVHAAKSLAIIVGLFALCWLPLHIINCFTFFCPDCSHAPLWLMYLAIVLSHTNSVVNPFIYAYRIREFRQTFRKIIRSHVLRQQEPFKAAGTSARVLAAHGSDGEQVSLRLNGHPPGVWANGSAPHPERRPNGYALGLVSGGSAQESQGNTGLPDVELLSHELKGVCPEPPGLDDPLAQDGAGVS
# Experiment: NVS_GPCR_hAdoRA2a: NovaScreen (NVS) G Protein-Coupled Receptor Assay for human Adenosine A2a Receptor (AdoRA2a) (AID 2283256)
# Outline: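 Cell-free radioligand binding on membranes from HEK293 expressing the receptor; competitive displacement read 1.5 h after dosing by filter-based scintillation counting. Primary screen in duplicate at 25 uM; actives followed in concentration series, with DMSO as baseline.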
SMILES,AC50,outcome
C=CCc1cc(S(=O)(=O)c2ccc(O)c(CC=C)c2)ccc1O,15.6 µM (active),
CCCCCCCCCC,,inactive
COCc1nnc(-c2ccc[n+]([O-])c2)n1-c1c(Cl)c(Cl)cc2[nH]c(=O)c(=O)[nH]c12,,inactive
CCn1nc(C)c2c1C(=O)NCC(c1ccc(O)cc1)=N2,10.2 µM (active),
Cc1nccn1-c1ccc(Sc2cccc(C3(C(N)=O)CCOCC3)c2)cc1,4.51 µM (active),
O=S(=O)(O)c1ccc(N=Nc2c(O)ccc3cc(S(=O)(=O)O)ccc23)cc1,35 µM (active),
OCc1c[nH]c2ccccc12,,inactive
CCc1ccc(O)c(C(C)(C)C)c1,,inactive

# Molecular target: human Adrenergic, Alpha 2A Receptor (Adra2A), ADRA2A (gene 150) (UniProt P08913)
# Sequence (P08913 whole entry, looked up): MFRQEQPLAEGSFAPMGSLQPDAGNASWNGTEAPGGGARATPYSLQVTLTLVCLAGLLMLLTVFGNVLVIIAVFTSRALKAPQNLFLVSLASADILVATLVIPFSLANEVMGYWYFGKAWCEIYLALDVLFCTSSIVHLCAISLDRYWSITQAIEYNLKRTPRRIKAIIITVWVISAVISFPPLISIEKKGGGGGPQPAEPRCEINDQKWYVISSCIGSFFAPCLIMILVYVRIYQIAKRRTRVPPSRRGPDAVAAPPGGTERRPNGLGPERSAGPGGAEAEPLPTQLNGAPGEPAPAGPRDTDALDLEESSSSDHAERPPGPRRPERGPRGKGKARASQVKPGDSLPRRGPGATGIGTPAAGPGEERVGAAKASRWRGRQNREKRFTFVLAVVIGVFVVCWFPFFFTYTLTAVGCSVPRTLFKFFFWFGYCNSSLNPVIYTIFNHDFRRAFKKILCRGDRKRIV
# Experiment: NVS_GPCR_hAdra2A: NovaScreen (NVS) G Protein-Coupled Receptor Assay for human Adrenergic, Alpha 2A Receptor (Adra2A) (AID 2283257)
# Method: (§1) NVS_GPCR_hAdra2A is a biochemical, single-readout assay that uses extracted gene-proteins from HT29 in a cell-free assay. Measurements were taken 1 hour after chemical dosing in a 48-well plate.NVS_GPCR_hAdra2A is one of one assay component(s) measured or calculated from the NVS_GPCR_hAdra2A assay. It is designed to make measurements of radioligand binding, a form of binding reporter, as detected with scintillation counting signals by Filter-based radiodetection technology.Data from the assay component NVS_GPCR_hAdra2A was analyzed into 1 assay endpoint. This assay endpoint, NVS_GPCR_hAdra2A, was analyzed in the positive analysis fitting direction relative to DMSO as the negative control and baseline of activity. Using a type of binding reporter, loss-of-signal activity can be used to understand changes in the binding as they relate to the gene ADRA2A. Furthermore, this assay endpoint can be referred to as a primary readout, because the performed assay has only produced 1 assay endpoint. To generalize the intended target to other relatable targets, this assay endpoint is annotated to the gpcr intended target family, where the subfamily is rhodopsin-like receptor.
# (§2) Binding assays used specific radioligands (tritiated, iodinated) with non-radioactive competitive displacement ligands in agonist or antagonist protocols (as indicated) and various reference compounds and inhibitors to titrate specific binding to receptors and transporters. Most enzyme assays (CYPs, kinases, phosphatases, proteases, HDACs) used recombinant protein and specific substrates (fluorescence mostly, some colorimetric and radioactive) and inhibitors, followed by a biochemical separation of substrate and product. All assays for the biochemical HTS were initially run in duplicate at a single concentration (10 uM for CYP450 assays and 25 uM for all others). […] Each assay was run with positive and negative controls, and concurrent controls on every plate. The follow-up (secondary) screen tested active chemical-pairs in concentration series, as well as a few additional assays not tested in the primary screen, some selected negative inactives, and several cases re-run in the concentration series for confirmatory purposes.
SMILES,outcome,AC50
NNC(=O)c1ccncc1,inactive,
O=C(NO)C1(NS(=O)(=O)c2ccc(Oc3ccc(F)cc3)cc2)CCOCC1,,25 µM (active)
Cc1ncc([C@@H](CCCCCCc2ccc3c(n2)NCCC3)CC(=O)O)cn1,,13.7 µM (active)
OC(CCl)CCl,,25 µM (active)
CCn1nc(C)c2c1C(=O)NCC(c1ccc(O)cc1)=N2,inactive,
O=C(O)c1ccc2c(c1)nc(C(=O)NC1CCN(C3CC3)CC1)n2Cc1cc(-c2ccc(Cl)s2)on1,,0.308 µM (active)
c1ccc(C(O[C@@H]2CCCN(CCc3ccc4c(c3)OCO4)C2)c2ccccc2)cc1,,18 µM (active)
COc1cc(C(C)C)c2c(c1)S(=O)(=O)N(COc1cc(=O)n3cccc(OCCN4CCCCC4)c3n1)C2=O,,2.83 µM (active)
O=S(=O)(O)c1ccc(N=Nc2c(O)ccc3cc(S(=O)(=O)O)ccc23)cc1,inactive,

# Molecular target: human Adrenergic, Beta 1 Receptor (Adrb1), ADRB1 (gene 153) (UniProt P08588)
# Sequence (P08588 whole entry, looked up): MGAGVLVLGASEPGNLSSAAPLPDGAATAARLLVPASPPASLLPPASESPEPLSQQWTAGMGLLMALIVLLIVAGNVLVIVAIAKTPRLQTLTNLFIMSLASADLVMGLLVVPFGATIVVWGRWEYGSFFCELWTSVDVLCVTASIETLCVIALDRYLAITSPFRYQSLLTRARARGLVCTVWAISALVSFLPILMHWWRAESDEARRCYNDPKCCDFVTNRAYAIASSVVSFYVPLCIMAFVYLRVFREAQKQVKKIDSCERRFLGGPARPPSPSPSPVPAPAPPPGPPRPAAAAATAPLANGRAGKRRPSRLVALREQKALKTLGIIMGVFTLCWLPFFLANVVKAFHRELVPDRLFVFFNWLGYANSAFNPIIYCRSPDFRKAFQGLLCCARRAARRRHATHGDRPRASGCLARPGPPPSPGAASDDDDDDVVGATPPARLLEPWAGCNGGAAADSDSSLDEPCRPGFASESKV
# Experiment: NVS_GPCR_hAdrb1: NovaScreen (NVS) G Protein-Coupled Receptor Assay for human Adrenergic, Beta 1 Receptor (Adrb1) (AID 2283258)
# Outline: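 Cell-free radioligand displacement on receptor from human neuroepithelioma cells; 2 h after dosing, filter-based scintillation counting. Primary screen in duplicate at 25 uM, actives retested in concentration series; loss of signal vs DMSO baseline.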
SMILES,AC50,outcome
C=CCc1cc(S(=O)(=O)c2ccc(O)c(CC=C)c2)ccc1O,20.1 µM (active),
CCCCCCCCCC,,inactive
CCCCCCCC/C=C\CCCCCCCC(=O)OC[C@@H](O)[C@H]1OC[C@H](O)[C@H]1O,43.1 µM (active),
CCN(CC)C(=S)SSC(=S)N(CC)CC,2.55 µM (active),
c1ccc(C(O[C@@H]2CCCN(CCc3ccc4c(c3)OCO4)C2)c2ccccc2)cc1,25 µM (active),
CCCCCCCCCCCCCCCCOS(=O)(=O)O,3.47 µM (active),

# Molecular target: human Adrenergic, Alpha 2c Receptor (Adra2C), ADRA2C (gene 152) (UniProt P18825)
# Sequence (P18825 whole entry, looked up): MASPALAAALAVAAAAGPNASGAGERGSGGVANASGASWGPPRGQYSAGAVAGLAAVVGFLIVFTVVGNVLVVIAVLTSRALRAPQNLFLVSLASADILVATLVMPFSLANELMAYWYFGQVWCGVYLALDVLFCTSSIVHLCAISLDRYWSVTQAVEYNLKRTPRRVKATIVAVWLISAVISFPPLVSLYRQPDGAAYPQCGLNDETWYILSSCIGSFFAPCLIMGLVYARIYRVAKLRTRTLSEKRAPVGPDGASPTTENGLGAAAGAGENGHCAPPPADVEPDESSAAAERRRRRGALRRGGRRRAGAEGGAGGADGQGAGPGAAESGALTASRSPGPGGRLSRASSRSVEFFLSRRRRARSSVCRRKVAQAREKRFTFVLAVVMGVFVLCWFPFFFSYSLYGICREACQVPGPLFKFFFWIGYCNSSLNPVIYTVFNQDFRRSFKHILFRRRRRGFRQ
# Experiment: NVS_GPCR_hAdra2C: NovaScreen (NVS) G Protein-Coupled Receptor Assay for human Adrenergic, Alpha 2c Receptor (Adra2C) (AID 2283259)
# Outline: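 Radioligand binding on Sf9-expressed receptor membranes, 1 h after chemical dosing, filter-based scintillation read-out. Loss of binding fitted positively versus DMSO; primary duplicate screen at 25 uM, actives retested in concentration series.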
SMILES,AC50,outcome
C=CCc1cc(S(=O)(=O)c2ccc(O)c(CC=C)c2)ccc1O,8.06 µM (active),
CCCCCCCCCC,,inactive
Cc1ncc([C@@H](CCCCCCc2ccc3c(n2)NCCC3)CC(=O)O)cn1,16.2 µM (active),
CCn1nc(C)c2c1C(=O)NCC(c1ccc(O)cc1)=N2,,inactive
O=C(O)c1ccc2c(c1)nc(C(=O)NC1CCN(C3CC3)CC1)n2Cc1cc(-c2ccc(Cl)s2)on1,,inactive
c1ccc(C(O[C@@H]2CCCN(CCc3ccc4c(c3)OCO4)C2)c2ccccc2)cc1,2.51 µM (active),
CCCCCCCCCCCCCCCCOS(=O)(=O)O,3.6 µM (active),
COc1cc(C(C)C)c2c(c1)S(=O)(=O)N(COc1cc(=O)n3cccc(OCCN4CCCCC4)c3n1)C2=O,0.424 µM (active),

# Molecular target: human Adrenergic, Beta 3 Receptor (Adrb3), ADRB3 (gene 155) (UniProt P13945)
# Sequence (P13945 whole entry, looked up): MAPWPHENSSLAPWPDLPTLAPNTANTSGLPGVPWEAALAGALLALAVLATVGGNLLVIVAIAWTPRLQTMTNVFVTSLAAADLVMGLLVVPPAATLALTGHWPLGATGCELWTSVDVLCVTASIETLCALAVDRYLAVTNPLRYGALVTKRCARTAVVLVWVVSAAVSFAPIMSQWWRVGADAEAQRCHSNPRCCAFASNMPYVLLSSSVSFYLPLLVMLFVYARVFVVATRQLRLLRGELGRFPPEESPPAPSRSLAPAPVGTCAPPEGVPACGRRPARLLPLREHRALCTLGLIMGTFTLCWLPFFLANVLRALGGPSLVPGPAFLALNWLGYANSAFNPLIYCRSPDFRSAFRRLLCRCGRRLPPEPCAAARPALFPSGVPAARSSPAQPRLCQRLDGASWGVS
# Experiment: NVS_GPCR_hAdrb3: NovaScreen (NVS) G Protein-Coupled Receptor Assay for human Adrenergic, Beta 3 Receptor (Adrb3) (AID 2283262)
# Method: as §1, with “NVS_GPCR_hAdrb3” for “NVS_GPCR_hAdra2A”, “SK-N-MC pretreated with isoproteronol and 8-bromo-cAMP” for “HT29”, “plate.NVS_GPCR_hAdrb3” for “plate.NVS_GPCR_hAdra2A”, “NVS_GPCR_hAdrb3,” for “NVS_GPCR_hAdra2A,”, “ADRB3.” for “ADRA2A.”
# as §2
row,SMILES,outcome
1,CCCCCCCCN(C)C,inactive
2,OCC(CO)(CO)CO,inactive
3,CCn1nc(C)c2c1C(=O)NCC(c1ccc(O)cc1)=N2,inactive
4,c1ccc(C(O[C@@H]2CCCN(CCc3ccc4c(c3)OCO4)C2)c2ccccc2)cc1,inactive

# Molecular target: Type-1 angiotensin II receptor (Homo sapiens) (UniProt P30556)
# Sequence (P30556 whole entry, looked up): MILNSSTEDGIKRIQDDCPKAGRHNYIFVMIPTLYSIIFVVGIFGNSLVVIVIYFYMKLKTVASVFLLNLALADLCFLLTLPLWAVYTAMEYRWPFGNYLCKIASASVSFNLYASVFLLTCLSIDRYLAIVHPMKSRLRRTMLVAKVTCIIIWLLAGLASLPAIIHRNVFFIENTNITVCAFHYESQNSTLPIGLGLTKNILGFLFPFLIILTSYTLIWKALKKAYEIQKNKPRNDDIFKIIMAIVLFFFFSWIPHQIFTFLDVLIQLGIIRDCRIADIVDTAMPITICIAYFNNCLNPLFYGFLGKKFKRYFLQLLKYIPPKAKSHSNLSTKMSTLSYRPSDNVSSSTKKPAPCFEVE
# Experiment: NVS_GPCR_hAT1: NovaScreen (NVS) G Protein-Coupled Receptor Assay for human Angiotensin II receptor type 1 (AT1) (AID 2283263)
# Outline: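 Membranes from KAN-TS cells; radioligand competitive displacement, 3 h, filtration and scintillation counting. Single-point duplicate screen at 25 uM, then concentration-response up to 50 uM for hits; loss of signal fitted versus DMSO.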
SMILES,AC50,outcome
C=CCc1cc(S(=O)(=O)c2ccc(O)c(CC=C)c2)ccc1O,17.1 µM (active),
CCN(CC)C(=S)SSC(=S)N(CC)CC,,inactive
Cc1nccn1-c1ccc(Sc2cccc(C3(C(N)=O)CCOCC3)c2)cc1,,inactive

# Molecular target: human Dopamine Receptor D4.4 (DRD4.4), DRD4 (gene 1815) (UniProt P21917)
# Sequence (P21917 whole entry, looked up): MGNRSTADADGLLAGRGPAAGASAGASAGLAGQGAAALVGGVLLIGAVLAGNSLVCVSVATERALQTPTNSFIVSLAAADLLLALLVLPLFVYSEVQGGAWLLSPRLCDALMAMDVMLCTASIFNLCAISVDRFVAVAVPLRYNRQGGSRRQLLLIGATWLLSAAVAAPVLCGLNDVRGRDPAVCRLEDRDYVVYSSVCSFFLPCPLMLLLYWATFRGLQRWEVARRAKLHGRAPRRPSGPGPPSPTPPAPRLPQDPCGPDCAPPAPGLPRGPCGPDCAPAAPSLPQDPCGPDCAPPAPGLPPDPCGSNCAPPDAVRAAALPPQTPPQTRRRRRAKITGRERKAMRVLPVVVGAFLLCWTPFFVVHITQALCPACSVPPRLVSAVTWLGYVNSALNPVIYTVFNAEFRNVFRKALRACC
# Experiment: NVS_GPCR_hDRD4.4: NovaScreen (NVS) G Protein-Coupled Receptor Assay for human Dopamine Receptor D4.4 (DRD4.4) (AID 2283264)
# Outline: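 Radioligand displacement on human DRD4.4 from CHO-derived membranes, 1 hour incubation, bound counts read by filtration and scintillation. Primary screen in duplicate at 25 uM; actives followed up in concentration series.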
SMILES,AC50,outcome
C=CCc1cc(S(=O)(=O)c2ccc(O)c(CC=C)c2)ccc1O,25 µM (active),
O=C(NO)C1(NS(=O)(=O)c2ccc(Oc3ccc(F)cc3)cc2)CCOCC1,25 µM (active),
O=c1[nH]cnc2c1ncn2[C@H]1CC[C@@H](CO)O1,,inactive
c1ccc(C(O[C@@H]2CCCN(CCc3ccc4c(c3)OCO4)C2)c2ccccc2)cc1,14.8 µM (active),
CCCCCCCCCCCCCCCCOS(=O)(=O)O,12.5 µM (active),
O=S(=O)(O)c1ccc(N=Nc2c(O)ccc3cc(S(=O)(=O)O)ccc23)cc1,32 µM (active),

# Molecular target: human Dopamine Receptor D2 (DRD2), DRD2 (gene 1813) (UniProt P14416)
# Sequence (P14416 whole entry, looked up): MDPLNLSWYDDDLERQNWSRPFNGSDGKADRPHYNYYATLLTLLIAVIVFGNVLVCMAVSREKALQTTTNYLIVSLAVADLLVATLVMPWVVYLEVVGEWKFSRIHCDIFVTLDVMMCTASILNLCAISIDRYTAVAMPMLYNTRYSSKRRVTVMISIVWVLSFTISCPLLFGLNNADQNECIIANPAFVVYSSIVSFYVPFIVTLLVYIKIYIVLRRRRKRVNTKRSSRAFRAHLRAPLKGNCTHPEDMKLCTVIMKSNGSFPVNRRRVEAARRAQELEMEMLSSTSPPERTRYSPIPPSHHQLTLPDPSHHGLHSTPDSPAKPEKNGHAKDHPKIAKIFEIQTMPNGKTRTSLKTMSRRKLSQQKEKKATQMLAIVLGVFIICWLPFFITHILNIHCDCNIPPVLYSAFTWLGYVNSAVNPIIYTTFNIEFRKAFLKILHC
# Experiment: NVS_GPCR_hDRD2s: NovaScreen (NVS) G Protein-Coupled Receptor Assay for human Dopamine Receptor D2 (DRD2) (AID 2283266)
# Outline: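 Radioligand displacement used human DRD2 membranes extracted from CHO cells and was read by filter-based scintillation counting after 1.5 hours. Primary screening was in duplicate at 25 uM. Loss of signal versus DMSO was fitted, with concentration series in follow-up.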
SMILES,AC50,outcome
C=CCc1cc(S(=O)(=O)c2ccc(O)c(CC=C)c2)ccc1O,33.1 µM (active),
CCCCCCCCCC,,inactive
O=c1[nH]cnc2c1ncn2[C@H]1CC[C@@H](CO)O1,32.7 µM (active),
c1ccc(C(O[C@@H]2CCCN(CCc3ccc4c(c3)OCO4)C2)c2ccccc2)cc1,5.47 µM (active),
CCCCCCCCCCCCCCCCOS(=O)(=O)O,,inactive
COc1cc(C(C)C)c2c(c1)S(=O)(=O)N(COc1cc(=O)n3cccc(OCCN4CCCCC4)c3n1)C2=O,1.6 µM (active),
O=S(=O)(O)c1ccc(N=Nc2c(O)ccc3cc(S(=O)(=O)O)ccc23)cc1,8.72 µM (active),
CCc1ccc(O)c(C(C)(C)C)c1,,inactive
